Source: PMC4336329 (PLoS ONE, 2015)
Among all 310,000 compounds or so, about 14,000 (4.5%) showed an effect of 50% or more. The effect is printed as a negative number. Shown is part of a subset that was picked to be rich in strong results.

biological target: human ether-à-go-go-related gene (hERG) potassium channel (human, UniProt Q12809); assay: primary screen, population patch clamp on CHO cells stably expressing hERG; higher = less effect of the substance
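Further: peak tail current of the secondary pulse compared with the same well before compound.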

human ether-à-go-go-related gene (hERG) potassium channel, sequence (Q12809 whole entry, looked up): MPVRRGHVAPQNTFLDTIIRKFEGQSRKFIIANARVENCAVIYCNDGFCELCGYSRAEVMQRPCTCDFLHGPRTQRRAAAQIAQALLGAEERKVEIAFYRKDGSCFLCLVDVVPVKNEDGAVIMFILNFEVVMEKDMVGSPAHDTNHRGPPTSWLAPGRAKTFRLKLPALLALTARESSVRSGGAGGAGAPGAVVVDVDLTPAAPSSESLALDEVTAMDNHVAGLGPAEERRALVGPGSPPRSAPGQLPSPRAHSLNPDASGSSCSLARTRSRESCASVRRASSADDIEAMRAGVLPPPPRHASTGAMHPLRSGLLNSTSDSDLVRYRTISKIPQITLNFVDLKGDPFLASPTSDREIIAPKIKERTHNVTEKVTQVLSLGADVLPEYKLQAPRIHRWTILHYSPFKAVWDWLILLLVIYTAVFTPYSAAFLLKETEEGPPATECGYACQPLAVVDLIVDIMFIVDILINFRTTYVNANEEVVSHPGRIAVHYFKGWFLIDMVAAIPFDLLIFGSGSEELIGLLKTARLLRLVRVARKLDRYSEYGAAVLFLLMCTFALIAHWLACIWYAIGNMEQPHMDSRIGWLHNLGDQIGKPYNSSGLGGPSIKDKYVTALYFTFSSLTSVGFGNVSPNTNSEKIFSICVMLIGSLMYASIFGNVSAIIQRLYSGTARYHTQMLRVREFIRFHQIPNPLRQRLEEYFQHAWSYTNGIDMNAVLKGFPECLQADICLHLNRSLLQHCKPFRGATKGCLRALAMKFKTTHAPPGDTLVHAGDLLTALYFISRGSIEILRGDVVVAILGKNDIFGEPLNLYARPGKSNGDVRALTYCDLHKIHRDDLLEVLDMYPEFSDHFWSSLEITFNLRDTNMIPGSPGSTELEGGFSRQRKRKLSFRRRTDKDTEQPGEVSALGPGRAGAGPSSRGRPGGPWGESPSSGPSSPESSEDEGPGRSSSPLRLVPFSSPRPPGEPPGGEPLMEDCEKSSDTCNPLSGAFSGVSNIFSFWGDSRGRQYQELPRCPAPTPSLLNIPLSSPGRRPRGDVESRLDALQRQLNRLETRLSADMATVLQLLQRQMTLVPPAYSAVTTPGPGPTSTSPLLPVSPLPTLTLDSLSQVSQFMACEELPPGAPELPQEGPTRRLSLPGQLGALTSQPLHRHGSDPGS

SMILES | hERG current change (%, negative = inhibition) at 10uM [%]
CC1CN(CCc2ccccc2)c2nc3c(c(=O)n(CC(N)=O)c(=O)n3C)n2C1 (stereo not drawn) | 2.53
CC1CCC2C(=O)N(c3ccccc3OC(=O)c3ccccc3F)C(=O)C2C1 (stereo not drawn) | -10.3
O=C(CSCc1ccc([N+](=O)[O-])cc1)Nc1ccccc1C(=O)O | 24.7
COc1ccc(CN2C3CCCC2CC(NC(=O)c2cccc(F)c2)C3)cc1 (stereo not drawn) | -82
CC(=O)N1N=C(c2ccccc2)CC1c1cccc([N+](=O)[O-])c1 (stereo not drawn) | -27.3
O=C1C2CCCN2C(=O)N1CCCCN1CCN(CCO)CC1 (stereo not drawn) | -14.9
COc1ccc(C2C3=C(CC(C)(C)CC3=O)Nc3c2c(=O)[nH]c(=O)n3Cc2ccccc2)cc1OC (stereo not drawn) | -3.11
Cc1cc(C)c2nc(SC3CCOC3=O)cc(C)c2c1 (stereo not drawn) | 4.23
CN(c1ccccc1)S(=O)(=O)c1cccc(NC(=O)c2ccc(=O)[nH]c2)c1 | -11.7
COc1ccccc1C(=O)N/C(=C\c1cn(C)c2ccccc12)C(=O)NCCCn1ccnc1 | 3.22
COc1ccc(C(CCNCc2ccc(OC(C)C)cc2)C(C)C)cc1 (stereo not drawn) | -39
COC(=O)CN(c1nc(C)cc(OC)n1)S(=O)(=O)c1ccc(C)cc1 | -8.25
COc1cccc(-c2ccc(NC(=O)C3CCCN(Cc4cc(C)[nH]n4)C3)cc2)c1 (stereo not drawn) | -36.5
Cc1cccc(NC(=O)c2ccccc2NC(=O)c2ccccc2)n1 | -0.693
Cc1ccc(NC(=O)C2Oc3ccccc3OC2C)cc1 (stereo not drawn) | 8.68
CCCc1ccc(OCC(=O)NNC(=O)c2cccnc2)cc1 | -10.9
C=CCN(c1ccccc1)S(=O)(=O)c1cc(C(=O)NC2=NCCS2)ccc1Cl | 63.3
CC(C)[C@@H](C(=O)NC1CCCC1)N1C(=O)N2CCc3c([nH]c4ccccc34)[C@@]2(C)C1=O | -12.4
O=C(Nc1cccc(-c2cccc(F)c2)c1)C1CCN(Cc2ccc(CO)o2)CC1 | -70.3
O=C(NC1CCCN(Cc2ccc(Cl)cc2)C1)c1c(F)cccc1F (stereo not drawn) | -15.7
Cc1ccc(CN2CCC(CNS(=O)(=O)c3ccc(-c4ccc(=O)[nH]n4)s3)CC2)cc1 | -60.6
Cl.c1ccc(CN2CCN(c3nc(N4CCOCC4)c4ccccc4n3)CC2)cc1 | -70.3
Cc1ccc(-n2nc3c(=O)n(C(C)C(=O)NCCCc4ccccc4)nc(C)c3c2C)cc1 (stereo not drawn) | -55.2

SMILES | hERG current change (%, negative = inhibition) at 10uM [%]
COC(=O)[C@H](CCSC)NC(=O)NCc1cccs1 | 20.6
CCC(C)(C(=O)Nc1ccccc1C)N(C(=O)CNC(C)=O)c1ccc(C)cc1 (stereo not drawn) | 14.8
CC/C(O)=C1\C(=O)CCCC1=NCCc1c(C)[nH]c2ccc(C)cc12 | -14
COc1cccc(NC(=O)CN(C)C(C)C(=O)Nc2ccc(S(=O)(=O)N3CCOCC3)cc2)c1 (stereo not drawn) | -15.1
CN1c2ccccc2C(O)=C(C(=S)Nc2ccccc2)S1(=O)=O | 22.7
Cc1cc2nc3c(nc2cc1C)CCCC3 | 15.9
COc1ccc(N2CCN(C(=O)C3CCCN(S(=O)(=O)c4c(C)noc4C)C3)CC2)cc1 (stereo not drawn) | -59.9
CCn1c(=O)c2ccccc2n(Cc2cccc([N+](=O)[O-])c2)c1=O | 15.3
OCCN(CCO)CC(O)COc1ccc(Br)cc1 (stereo not drawn) | 3.82
CC(Cl)C(=O)NNC(=O)CNS(=O)(=O)c1ccccc1 (stereo not drawn) | -0.478
CC1CCN(CC(O)COc2cccc(F)c2)CC1 (stereo not drawn) | -24.8
COc1cc2c(cc1OC)C(C1c3cc4c(cc3CCN1C)OCO4)OC2=O (stereo not drawn) | 4.1
O=C(c1cccn2c(=O)c3cc(Br)ccc3nc12)N1CCN(c2ccccn2)CC1 | -33.6
COc1ccc2c(c1)c(C(=O)N/N=C/c1ccc(Br)cc1)c(C)n2C | -64.1
O=C(c1cc2nc(-c3ccccc3)cc(C(F)(F)F)n2n1)N1CCOCC1 | -29.3
NC(=O)c1nn(Cc2ccccc2)c(=O)c2ccccc12 | 4.12
CCCCn1c(NC(=O)c2ccc(F)cc2)c(C#N)c2nc3ccccc3nc21 | 6.88
O=C(NCCc1ccccc1)c1ccccc1F | 24.5
COc1cc(OC)c(OC)cc1CNC(C)C(O)c1ccccc1.Cl (stereo not drawn) | 12.6
O=C(CSc1cccc[n+]1[O-])Nc1cccc(S(=O)(=O)NC2=NCCCCC2)c1 | 54.8
Cc1ccc(-c2nnc(SCC(=O)N/N=C/c3ccccc3C(=O)O)n2C2CCCCC2)cc1 | 11.1
COc1ccc(C(NC(=O)/C=C/c2ccco2)c2ccc(OC)cc2)cc1 | -13.3
CCOc1ccc2c(c1)C(N(CCN1CCOCC1)C(=O)Nc1ccc(OC)cc1OC)CC(C)(C)O2 (stereo not drawn) | -51.9

SMILES | hERG current change (%, negative = inhibition) at 10uM [%]
CCn1c2ccccc2c2cc(NC(=O)C(=O)NCC3CCCO3)ccc21 (stereo not drawn) | -6.57
C=CCn1c(=O)c2ccccc2n2c(SCc3c(C(=O)OCC)oc4ccccc34)nnc12 | -56.1
CCOC(=O)Cn1cc(C#N)c2ccccc21 | 15.1
COc1cc(/C=C/c2cccc[n+]2C)ccc1OCC(=O)Nc1ccccc1.[I-] | 8.86
COc1ccc(OC)c(/C=C/C(=O)OCC(=O)Nc2ccc3c(c2)OCCO3)c1 | 15.9
O=C(c1cccc(S(=O)(=O)N2CCCC2)c1)N1CCN(c2ccccc2F)CC1 | -18.1
O=C(Nc1ccc(Cl)c(Cl)c1)N1CCC(N2CCCCC2)CC1 | -63.5
NC(=O)C1CCN(CC(=O)Nc2ccccc2Sc2ccccc2)CC1 | -35.3
COc1ccc(C(CCN2CCCCC2)c2c(OC)cc(OC)c3c(-c4ccccc4)cc(=O)oc23)cc1 (stereo not drawn) | -55.1
O=C(OCC(=O)N1CCN(c2ccccc2)CC1)c1ccc(Cl)cc1[N+](=O)[O-] | -63.6
CC(=O)NCCC(=O)N(C)CC1CCN(CCc2cccc(C(F)(F)F)c2)CC1 | 2.52
O=C(c1ccco1)N1CCN(C(c2coc3ccc(Cl)cc3c2=O)c2nnnn2C2CCCC2)CC1 (stereo not drawn) | -55.6
O=C(CN1CCN(C/C=C/c2ccccc2)CC1)Nc1ccccc1C(=O)NC1CC1 | -80.5
COc1ccc(-[n+]2c(-c3ccccc3)cc(-c3ccc(C)cc3)cc2-c2ccccc2)cc1.[O-][Cl+3]([O-])([O-])[O-] | -77.7
O=C(Cc1ccc([N+](=O)[O-])cc1)NC1CCCCCC1 | 7.55
CC(NC(=O)Cc1ccccc1F)c1ccc(F)cc1 (stereo not drawn) | 6.9
CCOC(=O)N1CCN(S(=O)(=O)c2ccc(Br)s2)CC1 | -9.22
COc1ccc(OC)c(NC(=O)C2CCCN(S(=O)(=O)c3ccc(-n4cnnn4)cc3)C2)c1 (stereo not drawn) | -12.5
COC(=O)CP(=O)(c1ccccc1)c1ccccc1 | 15.2
CN1C(=O)c2ccc(NC(=O)CCS(=O)(=O)c3ccccc3)cc2C1=O | -3.01
Cc1ccc2c(c1)c1c(n2C)C(=O)CCC1 | 11.8
CC(C)(C)c1cc(CN2CCCCC2)cc(C(C)(C)C)c1O | -50.7
COc1ccc(CN2CN(C3CCCC3)CSC2=S)cc1 | 2.66

SMILES | hERG current change (%, negative = inhibition) at 10uM [%]
COC(=O)c1ccc(OCC2c3cc(OC)c(OC)cc3CCN2C(=O)C2CC2)cc1 (stereo not drawn) | -56.3
N#Cc1c(N)nc2c(c1N)CC(CO)O2 (stereo not drawn) | 22.6
CCOC(=O)C(=O)N=Nc1c(O)n(C)c2ccccc12 | 18.9
Cc1cccc(NC(=O)CSc2nnc(Cn3cnc4ccccc43)o2)c1 | -9.07
Cc1cc(C)c(NC(=O)CNC(=O)c2ccc(-n3cncn3)c([N+](=O)[O-])c2)c(C)c1 | -12.8
CC(C)CC(C(=O)NCc1ccccn1)N1C(=O)c2ccccc2C1=O (stereo not drawn) | -1.75
COc1ccc(C(O)(CCc2ccccc2)CCN2CCCCC2)cc1.Cl (stereo not drawn) | -17.5
CC(=O)n1cc([C@@H]2C=C(C(=O)N3CCN(Cc4ccc5c(c4)OCO5)CC3)O[C@H](OCc3ccc(CO)cc3)C2)c2ccccc21 | -17.5
CC(C)CC(=O)Nc1c2c(nn1-c1cccc(Cl)c1)CS(=O)(=O)C2 | -40.8
Cc1cc(-n2c(=O)c(C#N)cc3c(=O)n4cccc(C)c4nc32)no1 | -65.1
CC(C)CN1CCC(=O)N(CCO)CC1 | 1.33
Cn1c(=O)c2c(nc(CN3CCc4ccccc4C3)n2Cc2ccc(Cl)cc2)n(C)c1=O | 0.125
CCOC(=O)N1CCN(C(=O)C(CC(C)C)NS(=O)(=O)c2ccc3c(c2)oc(=O)n3C)CC1 (stereo not drawn) | -12.4
CN(C)CC/C=C1\c2ccccc2Sc2cc(F)c(Cl)cc21.Cl | 7.2
Cc1ccc2[nH]c(SCC(=O)N3CCOCC3)nc2c1C | 8.6
O=C(NCC1CCCO1)c1ccccc1NS(=O)(=O)c1cccs1 (stereo not drawn) | -5.56
CCCn1c(=N)n(CC(=O)c2cccs2)c2ccccc21 | -22
COc1ccccc1NC(=O)Nc1cnccn1 | -1.51
Cc1ccc(C)c(-n2c(SCC(=O)Nc3nnc(C)s3)nnc2-c2ccoc2C)c1 | 5.96
CC(C)CC1c2[nH]c3ccccc3c2CCN1CCCn1cccn1 (stereo not drawn) | -63.1
COc1ccc(OCCOCCN2CCc3ccccc3C2)cc1 | -69.9
